Drawing on PubChem BioAssay (Tox21), this text covers Potency and outcome for 7 molecules.

Unmarked numbers belong to inactive results. Results filed as inconclusive are left out. The source made the active and inactive calls. Unless noted, calls come from the whole dose curve.

The nature of test [1]: Nuclear factor erythroid 2-related factor 2/antioxidant responsive element (Nrf2/ARE) small molecule agonists: qHTS cell viability counter screen in human keratinocytes (AID 1919968; active = well fitted curve in the direction sought with a large enough effect in the repeat runs; an effect the other way counts as inactive or inconclusive; note: nearly all actives have a fitted effect of over 55% in size; note: potency is the fitted concentration of half-maximal effect). The essentials: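 KeratinoSens HaCaT cells, 1,500/well, preincubated 5 h, then exposed to compounds in DMSO for 23 h at 37 C/5% CO2. Viability read as CellTiter-Fluor fluorescence after 1 h, in the same wells as the ARE-luciferase read.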

Test [2] in a line: Nuclear factor erythroid 2-related factor 2/antioxidant responsive element (Nrf2/ARE) small molecule agonists: luciferase reporter gene qHTS assay in human keratinocytes (AID 1919969). Note: nearly all actives have a fitted effect of over 35% in size.
Test [3] concerns the target Gonadotropin-releasing hormone receptor (Homo sapiens) (UniProt P30968). Nature of the test: Human gonadotropin-releasing hormone receptor (GnRHR) small molecule agonists, calcium flux assay in GnRHR-HEK293 cells (AID 1920063). Note: nearly all actives have a fitted effect of over 35% in size. The essentials: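 HEK293 cells stably expressing human GnRHR were dye-loaded for 1 h at 37 C. Compound was added in agonist mode and fluorescence (Ex/Em 480/540) recorded kinetically for 3 min. Fifteen concentrations, triplicates.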

Test [4] addresses KiSS-1 receptor (Homo sapiens) (UniProt Q969F8). Nature of the test: Human kisspeptin (KISS1R) small molecule agonists, calcium flux assay in KISS1R-HEK293 cells (AID 1920064; active = well fitted curve in the direction sought with a large enough effect in the repeat runs; an effect the other way counts as inactive or inconclusive). The essentials: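 HEK293 cells stably expressing human KISS1R were loaded with calcium dye for 1 h at 37 C, then given compound; fluorescence (Ex/Em 480/540) was read kinetically for 3 min. Fifteen concentrations, triplicate.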

The nature of test [5]: G protein-coupled receptor (GPCR) small molecule agonists, calcium flux assay: HEK293 wild type cell line counter screen (AID 1920065). The procedure, abridged: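 Wild-type HEK293 cells plated 18 h, loaded with calcium dye 1 h at 37 C, then compounds added in agonist mode (ATP as positive control). Kinetic fluorescence Ex/Em 480/540 recorded 3 min at 1 sec intervals; 15 concentrations, triplicate.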

A short description of test [6]: p53 small molecule agonists, cell-based qHTS assay with human liver microsomes (AID 1963577). The essentials: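 Fluorescence of the beta-lactamase reporter in p53RE-bla cells, detected with LiveBLAzer substrate (2 h, room temperature, dark), served as the read-out after 16 h compound exposure at 37 C with human liver microsomes and NADPH, each 0.5 mg/mL final.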
The nature of test [7]: p53 small molecule agonists, cell-based qHTS assay with rat liver microsomes (AID 1963578). The essentials: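 Cells carrying a p53 response element–beta-lactamase reporter were plated and rested 5 h, then dosed with compound in DMSO plus rat liver microsomes and NADPH, each at 0.5 mg/mL final. After 16 h at 37 C, LiveBLAzer substrate was added for 2 h.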
Test [8] in a line: p53 small molecule agonists, cell-based qHTS assay with human liver microsomes: qHTS cell viability counter screen (AID 1963579). Note: nearly all actives have a fitted effect of over 45% in size. The essentials:
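Cytotoxicity counter screen: p53RE-bla, 4,000 cells/well; 5 h settle, 37 C/5% CO2; cpd + HLM 0.5 mg/mL + NADPH 0.5 mg/mL (final); 16 h, 37 C; CellTiter-Glo, 30 min RT, luminescence.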

Test [9] in a line: p53 small molecule agonists, cell-based qHTS assay: qHTS cell viability counter screen (AID 1963581). Note: nearly all actives have a fitted effect of over 45% in size. The essentials:
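p53RE-bla HCT-116 cells, compounds added 5 h after plating and incubated 16 h at 37 C. Cytotoxicity measured in the same wells as intracellular ATP by CellTiter-Glo luminescence after 30 min at room temperature.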

The nature of test [10]: p53 small molecule agonists, cell-based qHTS assay (AID 1963582; active = well fitted activation curve with a large enough effect in the signal ratio in the repeat runs, not every such curve was filed as active; the % refers to the signal ratio). The essentials: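 p53RE-bla reporter cells, compounds added in DMSO after 5 h plating, incubated 16 h at 37 C. Beta-lactamase read via 2 h room-temperature LiveBLAzer B/G FRET substrate, fluorescence intensity.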
The target in test [11] is 5-hydroxytryptamine receptor 2A (Homo sapiens) (UniProt P28223). Nature of the test: 5-hydroxytryptamine receptor 2A (HTR2A) small molecule antagonists, cell-based qHTS assay (AID 1963586). Note: nearly all actives have a fitted effect of over 45% in size. The procedure, abridged: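 Antagonist-mode intracellular calcium assay: DOI (4 nM) added after 5 min compound pre-incubation at room temperature to dye-loaded HTR2A-CHO cells. Fluorescence followed for 3 min, sampled every second.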

Test [12] has the same target. Nature of the test: 5-hydroxytryptamine receptor 2A (HTR2A) small molecule agonists, cell-based qHTS assay (AID 1963587). Note: nearly all actives have a fitted effect of over 30% in size. Note: potency is the fitted concentration of half-maximal effect. The essentials:
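HTR2A-CHO cells, plated 18 h at 37 C/5% CO2, dye-loaded 1 h at 37 C; compounds in DMSO added by pin tool (agonist mode). Intracellular calcium flux read as kinetic fluorescence on FDSS over 2 min at 1 s intervals.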

For test [13], the target named is Muscarinic acetylcholine receptor M1 (Homo sapiens) (UniProt P11229). Kind of test: Cholinergic receptor muscarinic 1 (CHRM1) small molecule antagonists, cell-based qHTS assay (AID 1963588). Note: nearly all actives have a fitted effect of over 40% in size. Note: potency is the fitted concentration of half-maximal effect. The procedure, abridged:
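CHRM1-CHO calcium-flux assay, antagonist mode. Cells were seeded 18 h, dye-loaded 1 h at 37 C and given compound for 5 min at RT, then acetylcholine was added at 50nM. FDSS fluorescence was read 3 min; 15 concentrations, three runs.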

Test [14] shares this target. Nature of the test: Cholinergic receptor muscarinic 1 (CHRM1) small molecule agonists, cell-based qHTS assay (AID 1963589). Note: nearly all actives have a fitted effect of over 35% in size. The procedure, abridged:
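CHO cells stably expressing human CHRM1 were loaded with calcium dye for 1 h at 37 C, then compound was added in agonist mode. Intracellular calcium fluorescence was followed kinetically at 1 s intervals. Fifteen concentrations were tested in three independent runs.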

The nature of test [15]: cAMP Responsive Elements (CRE) small molecule antagonists, cell-based qHTS assay (AID 1963591; active = well fitted inhibition curve with a large enough effect in the signal ratio in the repeat runs, not every such curve was filed as active; the % refers to the signal ratio). The essentials: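 CRE-bla HEK293T cells plated 18 h, then given compound plus NKH477 at 0.25 uM final for 3 h at 37C. Beta-lactamase reporter read with LiveBLAzer B/G FRET substrate after 2 h at room temperature.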
The target in test [16] is Beta-2 adrenergic receptor (Homo sapiens) (UniProt P07550). Kind of test: Adrenergic beta2 receptor (ADRB2) small molecule antagonists, cell-based qHTS assay (AID 1963592). Note: series mostly up to about 92 µM; nearly all actives have a fitted effect of over 50% in size. The essentials: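 Cells (CHO, stable ADRB2 overexpression) incubated 18-20hr at 37C; compounds added from DMSO; agonist mix (1nM isoproterenol, 100uM IBMX, 25uM Ro-20-1724) added; 0.5hr RT; d2-cAMP and anti-cAMP-cryptate added; 1hr RT; 665/615 nm read.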

The target in test [17] is D(2) dopamine receptor (Homo sapiens) (UniProt P14416). Kind of test: Dopamine D2 receptor (DRD2) small molecule agonists, cell-based qHTS assay (AID 1963594). Note: nearly all actives have a fitted effect of over 35% in size. The essentials:
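HEK293 cells stably expressing DRD2 were cultured 24 h at 37 C, then given Ro20-1724 (0.1 mM final) and compounds for 10 min at room temperature. NKH477 (200nM) was then added for 30 min. cAMP was read by HTRF.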

The target is the same in test [18]. Kind of test: Dopamine D2 receptor (DRD2) small molecule antagonists, cell-based qHTS assay (AID 1963595; active = well fitted inhibition curve with a large enough effect in the signal ratio in the repeat runs, with a control signal flat; the % refers to the signal ratio). The procedure, abridged: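 In this cell-based antagonist screen, compounds act for 10 min at room temperature before a 30 min challenge with 12 nM quinpirole and 200 nM NKH477. cAMP is quantified by HTRF competition in DRD2-HEK293 cells containing 0.1 mM Ro20-1724.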

A short description of test [19]: cAMP Responsive Elements (CRE) small molecule agonists, cell-based qHTS assay (AID 1963590). The procedure, abridged: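 CRE-bla HEK 293T cells, 2,000/well in DMEM with 10% dialyzed FBS and 25 mM HEPES, pre-incubated 18 h at 37 C, then exposed to compound 3 h at 37 C. Beta-lactamase reporter read with LiveBLAzer B/G FRET substrate after 2 h at room temperature.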

Sequence of Beta-2 adrenergic receptor (Homo sapiens) (P07550 whole entry, looked up): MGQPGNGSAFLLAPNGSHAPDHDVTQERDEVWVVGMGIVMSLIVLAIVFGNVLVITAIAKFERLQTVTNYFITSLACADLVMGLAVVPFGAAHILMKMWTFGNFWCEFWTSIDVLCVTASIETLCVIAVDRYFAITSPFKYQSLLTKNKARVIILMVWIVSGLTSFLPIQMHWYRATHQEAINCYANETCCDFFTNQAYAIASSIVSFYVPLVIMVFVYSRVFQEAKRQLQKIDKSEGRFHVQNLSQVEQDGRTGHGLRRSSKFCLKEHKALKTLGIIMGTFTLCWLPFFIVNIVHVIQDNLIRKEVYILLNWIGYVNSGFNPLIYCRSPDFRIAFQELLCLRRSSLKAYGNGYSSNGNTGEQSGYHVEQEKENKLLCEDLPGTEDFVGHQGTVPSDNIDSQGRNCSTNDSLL
Sequence of 5-hydroxytryptamine receptor 2A (Homo sapiens) (P28223 whole entry, looked up): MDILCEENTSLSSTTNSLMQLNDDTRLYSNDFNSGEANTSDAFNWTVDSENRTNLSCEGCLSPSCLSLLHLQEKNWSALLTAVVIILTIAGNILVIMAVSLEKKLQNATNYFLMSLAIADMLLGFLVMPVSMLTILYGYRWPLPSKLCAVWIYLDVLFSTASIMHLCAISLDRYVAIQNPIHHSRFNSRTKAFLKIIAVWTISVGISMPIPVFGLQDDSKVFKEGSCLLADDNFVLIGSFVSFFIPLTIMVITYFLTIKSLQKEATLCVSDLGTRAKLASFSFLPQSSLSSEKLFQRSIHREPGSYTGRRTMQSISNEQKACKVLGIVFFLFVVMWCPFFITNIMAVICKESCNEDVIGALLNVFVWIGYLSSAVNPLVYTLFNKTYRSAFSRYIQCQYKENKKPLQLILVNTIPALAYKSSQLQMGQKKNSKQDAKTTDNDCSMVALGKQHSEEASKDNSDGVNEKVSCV
Sequence of D(2) dopamine receptor (Homo sapiens) (P14416 whole entry, looked up): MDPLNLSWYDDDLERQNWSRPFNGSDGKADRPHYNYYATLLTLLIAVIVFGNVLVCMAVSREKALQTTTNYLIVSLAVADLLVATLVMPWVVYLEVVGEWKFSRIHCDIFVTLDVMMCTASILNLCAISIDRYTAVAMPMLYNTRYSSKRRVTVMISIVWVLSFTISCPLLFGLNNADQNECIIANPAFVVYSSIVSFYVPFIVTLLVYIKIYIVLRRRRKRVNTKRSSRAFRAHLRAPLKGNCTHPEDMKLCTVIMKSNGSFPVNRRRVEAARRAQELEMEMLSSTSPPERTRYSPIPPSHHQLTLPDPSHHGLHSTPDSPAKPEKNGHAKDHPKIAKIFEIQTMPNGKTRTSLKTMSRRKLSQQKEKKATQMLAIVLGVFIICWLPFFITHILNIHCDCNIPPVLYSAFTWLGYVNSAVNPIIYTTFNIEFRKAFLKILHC
Sequence of Gonadotropin-releasing hormone receptor (Homo sapiens) (P30968 whole entry, looked up): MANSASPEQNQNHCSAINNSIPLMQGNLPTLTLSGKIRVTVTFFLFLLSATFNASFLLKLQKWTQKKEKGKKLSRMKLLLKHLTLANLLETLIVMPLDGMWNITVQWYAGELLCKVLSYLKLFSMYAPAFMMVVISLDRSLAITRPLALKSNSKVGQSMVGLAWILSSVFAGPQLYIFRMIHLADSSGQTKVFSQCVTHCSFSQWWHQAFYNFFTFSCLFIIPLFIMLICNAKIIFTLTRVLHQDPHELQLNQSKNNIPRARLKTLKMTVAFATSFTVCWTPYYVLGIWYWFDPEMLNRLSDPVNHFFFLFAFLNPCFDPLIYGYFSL
Sequence of Muscarinic acetylcholine receptor M1 (Homo sapiens) (P11229 whole entry, looked up): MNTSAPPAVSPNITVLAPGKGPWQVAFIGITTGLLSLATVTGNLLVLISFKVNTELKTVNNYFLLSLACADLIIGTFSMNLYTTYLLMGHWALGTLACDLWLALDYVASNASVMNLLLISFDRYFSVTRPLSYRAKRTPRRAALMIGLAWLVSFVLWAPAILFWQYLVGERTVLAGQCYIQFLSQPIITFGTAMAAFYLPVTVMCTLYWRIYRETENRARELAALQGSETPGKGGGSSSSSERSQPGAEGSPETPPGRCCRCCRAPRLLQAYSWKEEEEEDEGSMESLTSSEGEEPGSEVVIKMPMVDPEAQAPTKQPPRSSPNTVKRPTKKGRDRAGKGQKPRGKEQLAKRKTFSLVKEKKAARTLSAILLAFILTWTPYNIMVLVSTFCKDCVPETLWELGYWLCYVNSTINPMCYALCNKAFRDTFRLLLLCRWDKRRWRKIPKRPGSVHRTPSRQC
Sequence of KiSS-1 receptor (Homo sapiens) (Q969F8 whole entry, looked up): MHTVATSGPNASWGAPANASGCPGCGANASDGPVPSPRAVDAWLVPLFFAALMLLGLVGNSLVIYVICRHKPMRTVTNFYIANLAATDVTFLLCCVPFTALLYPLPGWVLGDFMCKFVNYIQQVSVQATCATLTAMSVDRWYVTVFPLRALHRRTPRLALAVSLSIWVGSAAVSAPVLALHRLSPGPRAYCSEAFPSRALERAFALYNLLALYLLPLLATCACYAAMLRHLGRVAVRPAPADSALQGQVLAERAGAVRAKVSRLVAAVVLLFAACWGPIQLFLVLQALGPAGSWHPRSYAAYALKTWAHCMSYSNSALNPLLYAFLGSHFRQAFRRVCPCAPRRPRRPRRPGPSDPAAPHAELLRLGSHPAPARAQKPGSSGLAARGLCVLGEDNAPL

For `O=C(N[C@@H](Cc1ccccc1)[C@@H](O)C(=O)N1C[C@@H](O)[C@@H](O)C1)c1cc2cc(Cl)ccc2[nH]1`, the Potency result in [1], in test [2], in test [3], in test [6], in test [7] and in test [8] was “inactive” throughout. For the same molecule, the Potency result in test [9], in test [10], in [11], in test [12], in [13] and in [14] was “inactive” throughout. The Potency entry in [15], in test [16], in [17] and in test [18] was “inactive” throughout. Besides, the outcome in test [4] and in test [5] was inactive.

With `COc1cccc(-c2ccc(/C=C\CN3CCCCCC3)cc2Cl)c1`, the results for the Potency in [1] and in test [13] were 38.4 µM (active) and 0.836 µM (active), respectively. The Potency result in test [2], in [3], in test [6], in test [7], in test [8] and in test [9] was “inactive” each time. Besides, the Potency entry in [10], in [11], in [14] and in test [16] was “inactive” throughout. The outcome in test [4] and in [5] was inactive.

For the molecule `CC(=O)C(C)=O`, the Potency result in [1], in [2], in test [3], in test [6], in [7] and in test [8] was “inactive” throughout. Further, the Potency entry in test [9], in test [10], in [11], in [12], in [13] and in test [15] was “inactive” each time. Also, the Potency entry in test [16], in test [17] and in test [18] was “inactive” throughout. For the same molecule, the result in test [4] and in test [5] was inactive.

Regarding `CCCCC(CC)COC(=O)c1ccccc1O` (stereo not given), the Potency entry in [1], in test [2], in test [3], in test [6], in [7] and in [8] was “inactive” each time. Besides, the Potency entry in test [9], in test [10], in test [11], in test [12], in test [13] and in [19] was “inactive” in each case. The Potency entry in test [15], in test [16] and in test [17] was “inactive” throughout. For the same molecule, the result in test [4] and in test [5] was inactive.

`C1=CCC(c2ccccc2)CC1` (stereo not given): the Potency entry in test [1], in [2], in [3], in [6], in test [7] and in test [8] was “inactive” each time. In addition, the Potency entry in test [9], in test [10], in [11], in test [12], in test [13] and in [14] was “inactive” throughout. Besides, the Potency entry in [19], in [15], in test [16], in test [17] and in test [18] was “inactive” throughout. For the same molecule, the result in test [4] and in [5] was inactive.

In the case of `O=C(NCCc1c[nH]c2ccccc12)c1cccnc1`, the Potency result in [1], in test [2], in test [3], in test [6], in test [7] and in [8] was “inactive” throughout. Besides, the Potency entry in test [9], in test [10], in test [13], in test [14], in [19] and in test [15] was “inactive” each time. The Potency entry in [16] and in [18] was “inactive” each time. Besides, the result in test [4] and in test [5] was inactive. Also, the Potency in test [12] was 3.01 µM (active).

As to `Cc1ccccc1C(=O)O`, the Potency entry in test [1], in test [2], in [3], in test [6], in test [7] and in [8] was “inactive” in each case. For the same molecule, the Potency entry in test [9], in test [10], in test [11], in test [12], in test [13] and in [14] was “inactive” in each case. For the same molecule, the Potency result in test [19], in [15], in test [17] and in test [18] was “inactive” each time. In addition, the outcome in test [4] and in [5] was inactive.
